Key:
Assay in all cases: DAPPL (digital affinity profiling via proximity ligation, sequencing); 10 mM Tris-HCl pH 7.5, 50 mM NaCl, 1 mM DTT, 4% glycerol, room temperature, 30 min; GST-TFs on glutathione beads, 16-mer random dsDNA library, 0.1% formaldehyde crosslink after washing; high values mean tight binding
FEV = target: T1, FEV (Homo sapiens, UniProt Q99581 1-238); settings: protein: recombinant; tags: N-terminal GST; dsDNA, one strand shown
T1 sequence: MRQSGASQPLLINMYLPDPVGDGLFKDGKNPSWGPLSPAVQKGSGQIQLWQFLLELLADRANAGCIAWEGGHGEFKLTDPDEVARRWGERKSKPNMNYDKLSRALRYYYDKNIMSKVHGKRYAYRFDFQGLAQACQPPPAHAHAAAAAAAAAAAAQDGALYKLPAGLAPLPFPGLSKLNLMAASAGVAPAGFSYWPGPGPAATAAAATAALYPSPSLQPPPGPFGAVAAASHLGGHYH
How it was run: (§1)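 Yeast served to express human transcription factors as GST fusions, which were then captured on glutathione beads and labelled with DNA barcodes. Pooled with a tag-only sample, they were incubated with 200 nmole of a 16-mer random double-stranded DNA library for 30 min at room temperature in Tris/NaCl/DTT/glycerol buffer, washed, crosslinked with 0.1% formaldehyde, ligated by proximity, amplified by PCR and sequenced. Dividing each hexamer's read frequency for a factor by its frequency for the tag-only sample gives the binding signal.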

ETV5 = ETV5 (Homo sapiens, UniProt P41161 1-510); settings: protein: recombinant; tags: N-terminal GST; dsDNA, one strand shown
ETV5, sequence (P41161 whole entry): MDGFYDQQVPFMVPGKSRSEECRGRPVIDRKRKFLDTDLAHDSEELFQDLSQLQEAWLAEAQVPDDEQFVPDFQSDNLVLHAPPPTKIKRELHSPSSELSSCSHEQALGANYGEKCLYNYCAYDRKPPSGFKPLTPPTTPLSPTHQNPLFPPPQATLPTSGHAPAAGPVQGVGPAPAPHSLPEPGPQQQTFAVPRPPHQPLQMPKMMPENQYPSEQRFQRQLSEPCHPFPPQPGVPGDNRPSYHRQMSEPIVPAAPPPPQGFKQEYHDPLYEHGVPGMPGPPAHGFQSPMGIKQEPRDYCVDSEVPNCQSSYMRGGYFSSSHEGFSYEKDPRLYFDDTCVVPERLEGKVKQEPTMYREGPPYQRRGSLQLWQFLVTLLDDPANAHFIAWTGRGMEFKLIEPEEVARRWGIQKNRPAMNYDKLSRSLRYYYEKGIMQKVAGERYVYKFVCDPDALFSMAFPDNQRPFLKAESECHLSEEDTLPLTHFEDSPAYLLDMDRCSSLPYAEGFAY
How it was run: as §1

HSF1 = HSF1 (Homo sapiens, UniProt Q00613 1-529); settings: protein: recombinant; tags: N-terminal GST; chain copies: 3; dsDNA, one strand shown
HSF1, sequence (Q00613 whole entry): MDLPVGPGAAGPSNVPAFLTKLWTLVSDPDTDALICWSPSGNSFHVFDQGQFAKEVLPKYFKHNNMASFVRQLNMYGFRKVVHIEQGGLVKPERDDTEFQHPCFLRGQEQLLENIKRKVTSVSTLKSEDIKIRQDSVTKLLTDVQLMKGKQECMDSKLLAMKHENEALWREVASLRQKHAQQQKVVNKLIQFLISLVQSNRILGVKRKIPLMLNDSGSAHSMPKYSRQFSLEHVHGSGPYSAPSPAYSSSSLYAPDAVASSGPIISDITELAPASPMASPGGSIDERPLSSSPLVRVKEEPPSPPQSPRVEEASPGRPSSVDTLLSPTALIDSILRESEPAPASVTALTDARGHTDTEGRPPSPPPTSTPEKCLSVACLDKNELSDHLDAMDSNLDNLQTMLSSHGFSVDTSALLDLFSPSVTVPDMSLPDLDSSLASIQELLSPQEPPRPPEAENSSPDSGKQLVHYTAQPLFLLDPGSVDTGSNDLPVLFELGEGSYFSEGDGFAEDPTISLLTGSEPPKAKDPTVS
How it was run: as §1

SPIC = target: T2, SPIC (Homo sapiens, UniProt Q8N5J4 1-248); settings: protein: recombinant; tags: N-terminal GST; dsDNA, one strand shown
T2 sequence: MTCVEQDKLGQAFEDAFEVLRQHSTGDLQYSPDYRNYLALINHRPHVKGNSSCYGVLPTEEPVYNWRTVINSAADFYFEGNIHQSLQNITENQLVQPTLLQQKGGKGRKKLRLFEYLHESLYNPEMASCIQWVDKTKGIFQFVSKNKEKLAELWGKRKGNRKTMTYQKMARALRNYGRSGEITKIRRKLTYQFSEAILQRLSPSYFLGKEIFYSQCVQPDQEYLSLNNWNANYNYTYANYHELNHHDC
How it was run: as §1

ELF4 = ELF4 (Homo sapiens, UniProt Q99607 1-663); settings: protein: recombinant; tags: N-terminal GST; dsDNA, one strand shown
ELF4, sequence (Q99607 whole entry): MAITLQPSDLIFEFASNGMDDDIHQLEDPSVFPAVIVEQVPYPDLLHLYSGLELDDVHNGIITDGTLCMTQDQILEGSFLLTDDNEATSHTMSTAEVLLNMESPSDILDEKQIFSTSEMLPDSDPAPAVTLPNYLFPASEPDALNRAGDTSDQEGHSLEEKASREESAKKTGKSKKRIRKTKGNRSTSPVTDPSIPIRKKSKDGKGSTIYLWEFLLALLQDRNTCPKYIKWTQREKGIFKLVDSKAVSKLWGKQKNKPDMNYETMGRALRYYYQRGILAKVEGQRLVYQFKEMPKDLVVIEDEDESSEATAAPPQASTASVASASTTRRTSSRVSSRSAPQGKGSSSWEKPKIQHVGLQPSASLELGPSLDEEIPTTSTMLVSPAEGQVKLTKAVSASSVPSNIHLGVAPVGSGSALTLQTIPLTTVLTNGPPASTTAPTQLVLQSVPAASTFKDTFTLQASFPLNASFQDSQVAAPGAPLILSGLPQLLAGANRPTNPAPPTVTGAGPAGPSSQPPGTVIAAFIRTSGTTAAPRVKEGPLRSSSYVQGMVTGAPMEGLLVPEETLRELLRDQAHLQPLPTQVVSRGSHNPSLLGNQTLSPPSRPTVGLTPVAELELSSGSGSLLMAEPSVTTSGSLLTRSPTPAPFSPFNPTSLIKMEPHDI
How it was run: as §1

ELK4 = target: T3, ELK4 (Homo sapiens, UniProt P28324-2 1-405); settings: protein: recombinant; tags: N-terminal GST; dsDNA, one strand shown
T3 sequence: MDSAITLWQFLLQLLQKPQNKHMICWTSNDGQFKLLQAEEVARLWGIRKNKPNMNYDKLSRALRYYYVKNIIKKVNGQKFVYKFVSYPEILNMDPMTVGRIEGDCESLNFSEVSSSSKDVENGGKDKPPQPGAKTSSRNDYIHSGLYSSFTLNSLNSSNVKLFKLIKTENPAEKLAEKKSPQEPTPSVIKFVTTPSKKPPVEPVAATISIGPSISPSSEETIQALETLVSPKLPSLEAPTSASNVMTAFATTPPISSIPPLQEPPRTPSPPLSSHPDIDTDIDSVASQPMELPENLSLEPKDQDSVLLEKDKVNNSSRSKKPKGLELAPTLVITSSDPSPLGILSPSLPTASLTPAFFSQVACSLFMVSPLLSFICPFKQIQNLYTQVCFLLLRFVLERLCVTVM
How it was run: as §1

ETV2 = target: T4, ETV2 (Homo sapiens, UniProt O00321 1-342); settings: protein: recombinant; tags: N-terminal GST; dsDNA, one strand shown
T4 sequence: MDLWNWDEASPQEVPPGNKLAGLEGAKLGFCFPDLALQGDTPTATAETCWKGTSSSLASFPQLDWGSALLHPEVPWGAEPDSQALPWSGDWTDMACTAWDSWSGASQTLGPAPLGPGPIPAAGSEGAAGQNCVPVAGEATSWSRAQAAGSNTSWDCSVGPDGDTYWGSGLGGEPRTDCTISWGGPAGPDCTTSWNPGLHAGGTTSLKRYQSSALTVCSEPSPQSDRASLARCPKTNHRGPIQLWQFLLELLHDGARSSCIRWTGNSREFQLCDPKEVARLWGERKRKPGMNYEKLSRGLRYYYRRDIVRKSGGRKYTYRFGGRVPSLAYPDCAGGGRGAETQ
How it was run: as §1

ELF3 = target: T5, ELF3 (Homo sapiens, UniProt P78545 1-371); settings: protein: recombinant; tags: N-terminal GST; dsDNA, one strand shown
T5 sequence: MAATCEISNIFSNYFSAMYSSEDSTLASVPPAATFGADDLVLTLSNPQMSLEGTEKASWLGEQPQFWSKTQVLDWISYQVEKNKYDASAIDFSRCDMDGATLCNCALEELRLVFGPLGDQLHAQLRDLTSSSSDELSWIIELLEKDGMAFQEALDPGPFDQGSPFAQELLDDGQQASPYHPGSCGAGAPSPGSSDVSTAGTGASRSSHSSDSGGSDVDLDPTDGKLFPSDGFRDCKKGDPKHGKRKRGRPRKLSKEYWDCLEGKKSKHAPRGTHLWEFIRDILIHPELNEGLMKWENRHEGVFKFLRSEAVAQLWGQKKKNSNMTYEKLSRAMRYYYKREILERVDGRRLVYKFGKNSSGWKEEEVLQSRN
How it was run: as §1

CRX = CRX (Homo sapiens, UniProt O43186 1-299); settings: protein: recombinant; tags: N-terminal GST; dsDNA, one strand shown
CRX, sequence (O43186 whole entry): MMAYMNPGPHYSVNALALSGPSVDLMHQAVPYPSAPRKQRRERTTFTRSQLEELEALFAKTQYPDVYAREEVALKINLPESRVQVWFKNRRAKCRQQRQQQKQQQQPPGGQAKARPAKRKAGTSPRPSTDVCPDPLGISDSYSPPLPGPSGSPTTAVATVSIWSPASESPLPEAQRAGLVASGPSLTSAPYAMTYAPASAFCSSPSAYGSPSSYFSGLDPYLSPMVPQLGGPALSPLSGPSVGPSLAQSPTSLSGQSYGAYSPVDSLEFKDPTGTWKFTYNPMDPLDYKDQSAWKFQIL
How it was run: as §1

ETV1 = ETV1 (Homo sapiens, UniProt P50549 1-477); settings: protein: recombinant; tags: N-terminal GST; dsDNA, one strand shown
ETV1, sequence (P50549 whole entry): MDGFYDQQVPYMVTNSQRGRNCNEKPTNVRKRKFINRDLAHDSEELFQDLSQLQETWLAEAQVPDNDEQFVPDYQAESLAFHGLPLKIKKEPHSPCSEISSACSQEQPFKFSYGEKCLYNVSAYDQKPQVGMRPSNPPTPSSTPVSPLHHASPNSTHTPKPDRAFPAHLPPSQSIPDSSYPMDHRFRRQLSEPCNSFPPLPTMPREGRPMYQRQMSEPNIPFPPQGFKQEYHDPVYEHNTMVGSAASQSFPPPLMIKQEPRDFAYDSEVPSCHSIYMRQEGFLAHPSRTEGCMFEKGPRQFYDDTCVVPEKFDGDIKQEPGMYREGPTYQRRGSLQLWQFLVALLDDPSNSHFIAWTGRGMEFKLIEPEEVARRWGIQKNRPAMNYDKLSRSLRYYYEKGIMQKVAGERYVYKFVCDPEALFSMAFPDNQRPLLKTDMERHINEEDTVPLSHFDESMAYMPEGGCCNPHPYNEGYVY
How it was run: as §1

ERF = target: T6, ERF (Homo sapiens, UniProt P50548 1-548); settings: protein: recombinant; tags: N-terminal GST; dsDNA, one strand shown
T6 sequence: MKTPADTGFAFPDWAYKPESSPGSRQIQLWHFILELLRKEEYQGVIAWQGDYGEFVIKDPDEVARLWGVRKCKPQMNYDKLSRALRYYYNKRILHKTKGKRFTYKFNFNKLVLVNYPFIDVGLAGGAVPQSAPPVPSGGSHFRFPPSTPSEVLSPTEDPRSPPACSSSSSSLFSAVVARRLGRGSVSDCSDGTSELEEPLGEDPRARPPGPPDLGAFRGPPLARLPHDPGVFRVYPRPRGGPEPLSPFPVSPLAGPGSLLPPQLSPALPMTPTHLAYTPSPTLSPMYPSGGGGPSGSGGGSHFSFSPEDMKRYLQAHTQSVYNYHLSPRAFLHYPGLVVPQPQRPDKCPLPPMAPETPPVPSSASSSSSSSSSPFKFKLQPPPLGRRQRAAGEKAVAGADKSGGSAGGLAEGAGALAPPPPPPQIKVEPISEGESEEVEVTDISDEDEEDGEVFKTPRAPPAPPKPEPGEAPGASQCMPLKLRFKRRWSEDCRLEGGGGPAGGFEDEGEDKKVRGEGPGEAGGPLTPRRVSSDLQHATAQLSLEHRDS
How it was run: as §1

ETV3L = target: T7, ETV3L (Homo sapiens, UniProt Q6ZN32 1-361); settings: protein: recombinant; tags: N-terminal GST; dsDNA, one strand shown
T7 sequence: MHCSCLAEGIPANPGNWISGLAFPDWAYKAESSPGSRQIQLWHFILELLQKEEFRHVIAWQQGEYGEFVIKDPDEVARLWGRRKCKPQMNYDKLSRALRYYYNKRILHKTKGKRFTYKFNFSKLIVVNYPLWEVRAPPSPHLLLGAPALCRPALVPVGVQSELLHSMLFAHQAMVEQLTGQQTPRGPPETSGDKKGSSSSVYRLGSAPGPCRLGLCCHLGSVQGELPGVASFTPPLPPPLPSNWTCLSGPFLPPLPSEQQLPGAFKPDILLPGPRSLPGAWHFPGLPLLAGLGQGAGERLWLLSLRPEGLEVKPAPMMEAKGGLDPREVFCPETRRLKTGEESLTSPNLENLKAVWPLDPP
How it was run: as §1

ETS2 = target: T8, ETS2 (Homo sapiens, UniProt P15036 1-469); settings: protein: recombinant; tags: N-terminal GST; dsDNA, one strand shown
T8 sequence: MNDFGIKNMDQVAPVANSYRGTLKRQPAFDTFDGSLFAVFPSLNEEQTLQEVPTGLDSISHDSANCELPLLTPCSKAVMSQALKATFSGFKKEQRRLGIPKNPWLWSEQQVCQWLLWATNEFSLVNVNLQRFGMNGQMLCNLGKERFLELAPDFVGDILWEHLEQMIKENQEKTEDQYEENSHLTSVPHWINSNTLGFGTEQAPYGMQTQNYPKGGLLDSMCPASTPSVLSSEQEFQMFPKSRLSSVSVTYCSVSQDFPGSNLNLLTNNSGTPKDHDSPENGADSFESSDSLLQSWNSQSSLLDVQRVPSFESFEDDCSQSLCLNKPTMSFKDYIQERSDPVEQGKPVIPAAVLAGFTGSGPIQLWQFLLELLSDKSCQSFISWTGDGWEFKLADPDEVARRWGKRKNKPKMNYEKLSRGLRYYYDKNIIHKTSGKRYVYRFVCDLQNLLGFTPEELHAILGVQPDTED
How it was run: as §1

SPDEF = target: T9, SPDEF (Homo sapiens, UniProt O95238 1-335); settings: protein: recombinant; tags: N-terminal GST; dsDNA, one strand shown
T9 sequence: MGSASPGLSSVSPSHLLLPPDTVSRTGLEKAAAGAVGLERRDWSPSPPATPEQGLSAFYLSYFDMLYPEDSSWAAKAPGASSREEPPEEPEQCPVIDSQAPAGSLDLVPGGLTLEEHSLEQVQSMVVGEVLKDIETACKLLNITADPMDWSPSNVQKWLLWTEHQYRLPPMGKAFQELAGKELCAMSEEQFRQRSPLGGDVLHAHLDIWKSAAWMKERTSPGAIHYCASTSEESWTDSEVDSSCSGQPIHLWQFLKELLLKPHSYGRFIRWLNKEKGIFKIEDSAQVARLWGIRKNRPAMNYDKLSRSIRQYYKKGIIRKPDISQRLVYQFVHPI
How it was run: as §1

ETV7 = target: T10, ETV7 (Homo sapiens, UniProt Q9Y603 1-341); settings: protein: recombinant; tags: N-terminal GST; dsDNA, one strand shown
T10 sequence: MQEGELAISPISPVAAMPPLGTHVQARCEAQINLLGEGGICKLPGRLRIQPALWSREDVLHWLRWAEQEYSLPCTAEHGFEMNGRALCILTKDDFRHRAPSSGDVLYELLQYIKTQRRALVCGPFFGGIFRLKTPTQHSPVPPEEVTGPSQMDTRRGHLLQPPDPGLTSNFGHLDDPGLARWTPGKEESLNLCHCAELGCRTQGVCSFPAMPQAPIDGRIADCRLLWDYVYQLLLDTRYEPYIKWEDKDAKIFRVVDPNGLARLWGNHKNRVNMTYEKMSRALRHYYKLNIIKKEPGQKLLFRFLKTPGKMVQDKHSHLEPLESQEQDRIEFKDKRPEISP
How it was run: as §1

ELF5 = target: T11, ELF5 (Homo sapiens, UniProt Q9UKW6-2 1-255); settings: protein: recombinant; tags: N-terminal GST; dsDNA, one strand shown
T11 sequence: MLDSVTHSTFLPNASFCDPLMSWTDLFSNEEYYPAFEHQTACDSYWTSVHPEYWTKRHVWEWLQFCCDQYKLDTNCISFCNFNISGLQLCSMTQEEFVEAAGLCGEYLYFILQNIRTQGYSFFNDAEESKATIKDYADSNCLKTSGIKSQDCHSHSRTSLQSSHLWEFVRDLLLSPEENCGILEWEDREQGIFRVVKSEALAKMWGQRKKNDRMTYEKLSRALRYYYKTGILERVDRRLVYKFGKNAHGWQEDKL
How it was run: as §1

ETV3 = target: T12, ETV3 (Homo sapiens, UniProt P41162-2 1-143); settings: protein: recombinant; tags: N-terminal GST; dsDNA, one strand shown
T12 sequence: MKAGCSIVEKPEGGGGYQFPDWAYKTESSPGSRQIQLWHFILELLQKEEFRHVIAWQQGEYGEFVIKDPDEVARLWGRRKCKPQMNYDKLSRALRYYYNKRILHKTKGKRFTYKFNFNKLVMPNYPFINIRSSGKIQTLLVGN
How it was run: as §1

ETV6 = ETV6 (Homo sapiens, UniProt P41212 1-452); settings: protein: recombinant; tags: N-terminal GST; dsDNA, one strand shown
ETV6, sequence (P41212 whole entry): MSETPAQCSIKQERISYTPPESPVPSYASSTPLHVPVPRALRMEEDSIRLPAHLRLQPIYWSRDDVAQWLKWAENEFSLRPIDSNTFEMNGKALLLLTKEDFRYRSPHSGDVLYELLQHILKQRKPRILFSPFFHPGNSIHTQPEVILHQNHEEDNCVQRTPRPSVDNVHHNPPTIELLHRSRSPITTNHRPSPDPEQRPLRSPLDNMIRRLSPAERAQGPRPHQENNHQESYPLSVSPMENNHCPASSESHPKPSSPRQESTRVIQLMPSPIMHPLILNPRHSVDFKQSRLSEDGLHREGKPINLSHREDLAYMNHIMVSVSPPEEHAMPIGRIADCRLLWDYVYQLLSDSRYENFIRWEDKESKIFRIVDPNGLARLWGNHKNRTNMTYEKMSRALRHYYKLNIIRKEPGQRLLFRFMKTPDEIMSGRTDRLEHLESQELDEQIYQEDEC
How it was run: as §1

GCTTTC
binding signal (FEV): 1.25 fold enrichment (6-mer frequency, TF over GST control)
binding signal (ETV5): 1.24 fold enrichment (6-mer frequency, TF over GST control)
binding signal (HSF1): 1.35 fold enrichment (6-mer frequency, TF over GST control)
binding signal (SPIC): 1.06 fold enrichment (6-mer frequency, TF over GST control)
binding signal (ELF4): 1.23 fold enrichment (6-mer frequency, TF over GST control)
binding signal (ELK4): 1.26 fold enrichment (6-mer frequency, TF over GST control)
binding signal (ETV2): 1.59 fold enrichment (6-mer frequency, TF over GST control)
binding signal (ELF3): 1.47 fold enrichment (6-mer frequency, TF over GST control)
binding signal (CRX): 1.33 fold enrichment (6-mer frequency, TF over GST control)
binding signal (ETV1): 1.35 fold enrichment (6-mer frequency, TF over GST control)
binding signal (ERF): 1.28 fold enrichment (6-mer frequency, TF over GST control)
binding signal (ETV3L): 1.29 fold enrichment (6-mer frequency, TF over GST control)
binding signal (ETS2): 1.24 fold enrichment (6-mer frequency, TF over GST control)
binding signal (SPDEF): 1.18 fold enrichment (6-mer frequency, TF over GST control)
binding signal (ETV7): 1.31 fold enrichment (6-mer frequency, TF over GST control)
binding signal (ELF5): 1.23 fold enrichment (6-mer frequency, TF over GST control)
binding signal (ETV3): 1.25 fold enrichment (6-mer frequency, TF over GST control)
binding signal (ETV6): 1.23 fold enrichment (6-mer frequency, TF over GST control)

Source: article PMC7862700, “An all-to-all approach to the identification of sequence-specific readers for epigenetic DNA modifications on cytosine”
